Data on 86 compounds can be found in ChEMBL document CHEMBL4888484, “Replenishing the malaria drug discovery pipeline: Screening and hit evaluation of the MMV Hit Generation Library 1 (HGL1) against asexual blood stage Plasmodium falciparum ,using a nano luciferase reporter read-out” (2022).

Each structure is given as a SMILES string. Hit rate of the full screen: of about 150,000 compounds, about 540 (0.36%) showed an effect of 50% or more. Only a selection was taken, and strong results are over-represented in it overall.

For this test, the system named is Plasmodium falciparum. Briefly: Primary screen in NF54 nanoGlo assay, in single point, at 2uM, 72h; a lower Z score goes with more inhibition. Type of test: functional, Erythrocyte. Particulars: timepoint 72 hour.
`CN1CCCN(c2nc(C(F)(F)F)nc3cc4c(cc23)OCO4)CC1`: the “% Inhibition” value is reported as -8% and the Z score is reported as 1.28.
In the same order, the values of `CCOC(=O)C1CCCN(C2CCN(C(=O)CCC3(Cc4ccc(C)cc4)CCC(=O)N3)CC2)C1` (configuration not stated) are -5% and 0.68.
On the same counts, the results for `CCOC[C@H]1CCN(C(=O)C2(O)CN(C(=O)OC(C)(C)C)C2)C1` are -4% and 0.81.
In the case of `CCc1ccc(/C=C/c2c[nH]c3ccccc23)[n+](CC)c1`, the “% Inhibition” value was determined as 93% and the Z score came out at -8.52.
On the same counts, the results for `COc1ccccc1COC(=O)Nc1c(C)nn(C)c1Cl` are 2% and -0.32.
In the case of `COc1ccc(-c2c(-c3ccc(C)c(C)c3)[nH]c3c2c(=O)[nH]c(=O)n3C)cc1`, the “% Inhibition” value was -4% and the Z score is on record as 0.68.
On the same counts, the results for `CNC(=O)Nc1cccc(NC(=O)c2cncc(-c3cnn(C)c3)c2)c1` are 24% and -3.15.
`CCN1CCN(c2ccc(C(=O)Nc3cccc(-c4ccc5c(c4)CCO5)c3)cc2F)CC1`: the “% Inhibition” value is recorded as 18% and the Z score is -2.82.
In the same order, the values of `CCOC(=O)c1cn(CC)c2cc(NC3CCCCC3)c(F)cc2c1=O` are 67% and -12.03.
In the same order, the values of `CO[C@H]1CN(C2CCN(C(=O)CCc3c[nH]c4ccccc34)CC2)C12CCOCC2` are -2% and 0.27.
As to `Cc1noc(CNC(=O)c2ccc3[nH]c(=O)[nH]c3c2)n1`, the “% Inhibition” value is given as -7% and the Z score was determined as 1.3.
In the same order, the values of `CC(=O)c1cc(Br)ccc1NCC(=O)N(C)CCC#N` are -26% and 2.93.
For `N#Cc1ncn(C[C@H]2CCC3(CCCCC3)O2)c1C#N`, the “% Inhibition” value was determined as -10% and the Z score is 1.82.
On the same counts, the results for `CCc1cccc(Nc2nc3ccncc3n(C(C)C)c2=O)c1` are 1% and -0.13.
In the same order, the values of `CN1CCC(n2ncc3[nH]c(-c4ccc(C(F)(F)F)cc4)nc32)CC1` are 97% and -17.43.
On the same counts, the results for `O=C(Cn1cc(F)ccc1=O)N1CCc2ccccc21` are -8% and 1.07.
As for `COc1ccccc1C(=O)NC1=NN2C(=NC(c3ccc(Cl)cc3)=C[C@H]2c2ccccc2)N1`, the “% Inhibition” value is recorded as -8% and the Z score is 0.83.
In the same order, the values of `CCCCn1c(NC(=O)c2ccccc2)c(S(=O)(=O)c2ccc(C)cc2)c2nc3ccccc3nc21` are 0% and -0.03.
As to `O=C(Cn1cc2c(n1)CCCCCC2)NCCc1ccc(Cl)cc1`, the “% Inhibition” value is 6% and the Z score is -0.96.
Turning to `C=CCOCC(O)CN(Cc1c(-c2ccccc2)noc1N1CCCCC1C)CC1CCCO1` (configuration not stated), the “% Inhibition” value is 30% and the Z score is -0.88.
On the same counts, the results for `COc1cc(F)c(C(C)NC2C[C@@H]3COC[C@H]23)cc1OC` (some centres not stated) are -1% and 0.15.
In the same order, the values of `Cc1cc(C)cc(-c2cc3nc(C)cc(N4CCC(C(=O)NCc5cccc(F)c5)CC4)n3n2)c1` are 75% and -14.36.
On the same counts, the results for `Cc1nc(-n2cnnc2)ccc1-c1cc(O)cc(CC[C@H]2CCCCN2)c1` are -7% and 0.8.
Turning to `O=C(NCCn1ccnc1)c1[nH]nc(C2CC2)c1Cl`, the “% Inhibition” value was found to be -9% and the Z score is reported as 1.61.
On the same counts, the results for `Cc1cccc(N(CCC#N)C(=O)c2cc3ccccc3c(=O)[nH]2)c1` are -18% and 1.68.
On the same counts, the results for `Cc1ccc(S(=O)(=O)n2cc(C)[nH]c2=O)cc1` are -23% and 2.15.
In the same order, the values of `COc1cccc2c(Nc3ccc(C(=O)O)cc3)cc(C)nc12` are -3% and 0.28.
For `CCN1C[C@H](Nc2ncccc2C#N)[C@@H](OC)C1`, the “% Inhibition” value is reported as -13% and the Z score amounted to 1.15.
In the same order, the values of `CCc1cc(-c2cccc(C(=O)N3C[C@@H]4CC[C@H](C3)C(=O)N4)c2)nc(C)n1` are -4% and 0.67.
On the same counts, the results for `CC1CC(N)CCN1C(=O)c1cccc(-c2noc(C3CC3)n2)c1` (configuration not stated) are 56% and 0.5.
In the same order, the values of `CNC(=O)[C@@H]1C[C@@H](NCc2ccc(C(F)(F)F)cc2)CN1CC(c1ccccc1)c1ccccc1` are 2% and -0.22.
Turning to `CCn1nc(C)cc1C(=O)N[C@H]1CC2(CCCCC2)Oc2ccccc21`, the “% Inhibition” value is listed as -13% and the Z score came to 1.49.
On the same counts, the results for `CC[C@@H](C(=O)Nc1cc(C)nn1-c1nc2c(c(=O)[nH]1)CCC2)c1ccccc1` are 17% and -3.37.
On the same counts, the results for `O=C(NCC1(c2ccccc2Cl)CCOCC1)N1CCOCC1` are -4% and 0.54.
In the same order, the values of `COc1ccc(C2=C[C@@H](c3ccc(F)cc3)n3ncc(C(=O)Nc4ccc(C)cc4)c3N2)cc1` are 2% and -0.16.
Take `NC(=O)c1ccccc1NC(=O)C1CCN(c2cc(N3CCCC3)ncn2)CC1`: the “% Inhibition” value is listed as 7% and the Z score was -1.36.
In the same order, the values of `CCN(CC)c1ccc(CNC(=O)[C@H](C)c2c(C)noc2C)cc1F` are -12% and 1.74.
In the same order, the values of `Fc1ccc(Cc2nnc3n2CCCC3)cc1` are 3% and -0.52.
In the same order, the values of `Nc1n[nH]c(-c2ccc(Br)o2)n1` are 4% and -0.5.
Take `O=C(NCC1CCOCC1)c1ccc(-c2ccc(C(F)(F)F)cn2)cc1`: the “% Inhibition” value is reported as 1% and the Z score is recorded as -0.21.
For the compound `O=C(NCCN1CCCC1)c1ccc(-c2c(-c3ccc(F)cc3)ncn2C2CCCC2)o1`, the “% Inhibition” value is recorded as 5% and the Z score is given as -0.8.
On the same counts, the results for `C=C1C(C)C2C(Cc3c[nH]c4ccccc34)NC(=O)C23C(=O)CC(O)C(O)CC(C)C/C=C/C3C1O` (configuration not stated) are 67% and -7.59.
With `N[C@H]1CC2(CCC2)Oc2ccc(Br)cc21`, the “% Inhibition” value was -4% and the Z score is on record as 0.62.
As for `COc1ccc(Cl)cc1[C@H](C)NCc1nncn1C1CC1`, the “% Inhibition” value came out at -13% and the Z score is listed as 2.01.
In the same order, the values of `COc1ccccc1N1CCN(C(=O)c2nnn(-c3ccccc3Cl)c2-c2cccnc2)CC1` are 50% and -6.51.
On the same counts, the results for `Fc1ccc([C@@H]2CCN2CCn2cc(Cl)cn2)cc1` are 12% and -1.59.
In the same order, the values of `COc1cccc(C(=O)N2CCC([C@]3(CCC(C)C)NC(=O)N(CCN(C)C)C3=O)CC2)c1OC` are -8% and 1.37.
For `COc1ccccc1-n1c(=O)[nH]c2nc(NCc3cccnc3)ncc2c1=O`, the “% Inhibition” value is given as 1% and the Z score is on record as -0.13.
In the same order, the values of `O=c1[nH]c2cc(Br)c(S(=O)(=O)Nc3cccnc3)cc2[nH]1` are 3% and -0.54.
Consider `COCC(=O)Nc1cc(C2CC2)nn1-c1nc(C)cc(=O)[nH]1`, for which the “% Inhibition” value stood at 4% and the Z score is recorded as -0.78.
In the same order, the values of `COc1ccc(C(=O)C[n+]2cc(-c3cccc(Br)c3)n(C)c2N)cc1` are 3% and -0.43.
Turning to `CC(=O)c1cccc(-c2ccc3c(cnn3CC(=O)Nc3ccnn3C)c2)c1`, the “% Inhibition” value is recorded as -12% and the Z score is on record as 1.94.
Consider `Cc1oc(C2CCN(C(=O)Nc3cccc(F)c3C)CC2)nc1C(=O)N1CCCC1`, for which the “% Inhibition” value came out at -3% and the Z score worked out at 0.55.
In the same order, the values of `CCOc1cc(CNCCCn2ccnc2)ccc1OCc1ccccc1` are 46% and -2.57.
On the same counts, the results for `CCC(C(=O)Nc1ccc2c(c1)CN(CCc1ccc(OC)c(OC)c1)C(=O)C(C)O2)c1ccccc1` (configuration not stated) are 91% and -17.08.
Consider `O=C(CNC(=O)OCc1ccccc1)Nc1ccc(F)cc1`, for which the “% Inhibition” value was 37% and the Z score was found to be 2.05.
On the same counts, the results for `Cc1ccc2c(c1)c(-c1ccccc1)c(-c1ccccc1)n2C[C@@H](O)CNCCCO` are 1% and -0.17.
On the same counts, the results for `O=C(c1cc(-c2ccco2)n[nH]1)N1CCC(Oc2ccccn2)CC1` are -4% and 0.71.
As to `CCOc1cccc(-c2ccc3nc(-c4cccc(OC)c4)c(CCC(=O)NCCc4ccc(OC)c(OC)c4)n3c2)c1`, the “% Inhibition” value was 22% and the Z score came out at -4.22.
On the same counts, the results for `O=C(NCC[C@H]1CCOC1)c1ccc(-c2ccc3cc[nH]c(=O)c3c2)cc1` are -14% and 1.37.
On the same counts, the results for `CCN(Cc1noc(C2CCC2)n1)Cc1ccccc1C#N` are -1% and 0.12.
In the same order, the values of `CC(C)C(=O)N(Cc1ccc(OS(=O)(=O)C(C)C)cc1)CC1CC1` are -21% and 4.
`Cc1nc2ccc(NC(=O)Nc3ccc(F)cc3F)cc2s1`: the “% Inhibition” value is listed as -9% and the Z score was determined as 1.17.
On the same counts, the results for `O=C(N[C@@H]1c2ccccc2OC[C@@H]1CO)[C@H](O)c1ccccc1` are -2% and 0.41.
On the same counts, the results for `CC(=O)N(CC[C@]1(Cc2ccccc2Cl)CCOC(C)(C)C1)Cc1ccco1` are 32% and 1.22.
In the same order, the values of `CC(=O)Nc1ccccc1CN(Cc1ccc(F)cc1F)C1CC1` are 9% and -0.85.
For `CCC1=C(c2ccc(C)cc2)S(=O)(=O)N=C1N1CCC(C(=O)NCCN2CCCC[C@@H]2C)CC1`, the “% Inhibition” value worked out at 53% and the Z score is recorded as -6.49.
In the same order, the values of `O=C1CCCN1[C@H]1CCCN(S(=O)(=O)CC2CCCCC2)CC1` are -7% and 1.12.
In the same order, the values of `COc1cccc(C(=O)N(Cc2ccc(C)cc2)c2cccc(CC(=O)N[C@@H](C)c3ccccc3)c2)c1` are -8% and 1.49.
On the same counts, the results for `CCOc1cc(Cl)ccc1C(=O)NC1CCN(C[C@H]2CCOC2)CC1` are 38% and -0.42.
`Cc1oc(-c2cccc(F)c2)[n+]([O-])c1C`: the “% Inhibition” value is reported as 5% and the Z score is listed as -0.64.
Turning to `Cc1ccc(C(=O)Nc2cc(C(=O)N3CCCCC3C)cc(C(=O)N3CCCCC3C)c2)cc1` (configuration not stated), the “% Inhibition” value is 6% and the Z score was -0.87.
In the same order, the values of `Cc1ccc2nc(CN3CCS(=O)(=O)C(C)C3C)cn2c1` (configuration not stated) are -13% and 1.17.
On the same counts, the results for `CC[C@H]1CCCCCN1C(=O)NCCc1nnc(C)s1` are -9% and 1.2.
In the same order, the values of `CC1(C)CC(C)(C)c2ccccc2CN1` are 3% and -0.41.
`Cn1nc(C(=O)NC2CCN(Cc3ccccc3)CC2)c2ccccc2c1=O`: the “% Inhibition” value is 34% and the Z score worked out at -3.81.
On the same counts, the results for `COc1cccc(N2C(=O)C[C@]3(CC3(c3ccccc3)c3ccccc3)C2=O)c1` are 35% and -0.08.
On the same counts, the results for `COCCCn1c(NS(=O)(=O)c2ccc3ccccc3c2)c(S(=O)(=O)c2ccc(C)cc2)c2nc3ccccc3nc21` are 57% and -8.33.
With `CC(=O)Nc1ccc(-c2cn3c4ccccc4ccc3[n+]2C)cc1`, the “% Inhibition” value worked out at 87% and the Z score is -10.86.
Regarding `COc1ccc(OC)c(-n2c(-c3ccccc3)cc(C(=O)N3CCN(Cc4ccccc4)CC3)c2C)c1`, the “% Inhibition” value came to -8% and the Z score is recorded as 1.09.
On the same counts, the results for `C[C@H](NC(=O)c1ccco1)c1cc2c(cc1Br)OCCCO2` are 60% and 0.9.
On the same counts, the results for `Cc1ccc(-n2cc(NC(=O)c3cc(C)no3)cn2)c(C)c1` are -5% and 0.56.
Consider `c1ccc(-c2nnc(-c3cccnc3NCc3cccs3)o2)cc1`, for which the “% Inhibition” value came out at -5% and the Z score is 0.8.
Turning to `Cc1ccsc1CNc1ccccc1C(=O)NCc1ncc[nH]1`, the “% Inhibition” value is 2% and the Z score worked out at -0.38.
On the same counts, the results for `Oc1cccc(CN[C@H]2CCCc3occc32)c1Cl` are 78% and -12.81.
In the same order, the values of `CC1=C[C@@H](c2ccc(Cl)cc2)n2nc(NC(=O)c3ccccc3)nc2N1` are -6% and 1.14.
